Assay results from PubChem BioAssay (NCI).
This is part of a sample that, as a whole, favours compounds with a hit. Of some 79,000 tested, about 15% had one in any assay. Values without a mark were called inactive. Activity calls are given as the source filed them. No stated cut-off is given here; in the data, active means growth inhibition above about 70%; inactive means the rest.

How the values were obtained:
[1] = NCI Yeast Anticancer Drug Screen. Data for the rad52 strain (AID 147);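 further: 0% = growth of vehicle-treated control cultures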; conditions: S. cerevisiae rad52 mutant growth inhibition, stronger effect = higher value
Summary of the method: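 Measured: yeast growth inhibition. System: strain with a defined DNA damage repair alteration. Reference: vehicle-treated control cultures.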

[2] = NCI Yeast Anticancer Drug Screen. Data for the wt1 strain (AID 149);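 further: 0% = growth of vehicle-treated wt1 cultures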; conditions: S. cerevisiae wt1 strain (SPY 50644) growth inhibition, stronger effect = higher value
Summary of the method: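 wt1 strain grown with compound or vehicle; inhibition taken from the growth difference.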

[3] = NCI Yeast Anticancer Drug Screen. Data for the rad50EPP+ strain (AID 151);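 further: 0% = growth of vehicle-treated control cultures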; conditions: S. cerevisiae rad50 mutant strain, stronger effect = higher value
Summary of the method: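 One strain with a rad50 alteration (rad50EPP+) was compound-treated, its growth then compared to that of vehicle controls.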

[4] = NCI Yeast Anticancer Drug Screen. Data for the mgt1 strain (AID 153); conditions: S. cerevisiae mgt1 mutant growth inhibition, stronger effect = higher value
Summary of the method: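 After exposure of the mgt1 yeast mutant to compound, growth was measured and reported as inhibition compared with vehicle controls.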

[5] = NCI Yeast Anticancer Drug Screen. Data for the rad50 strain (AID 155);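 further: 0% = growth of vehicle-only cultures of the same strain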; conditions: S. cerevisiae rad50 strain growth inhibition, stronger effect = higher value
Summary of the method: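 DNA repair mutant yeast, compound exposure, growth read-out; inhibition is taken relative to vehicle.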

[6] = NCI Yeast Anticancer Drug Screen. Data for the mec2-1 strain (AID 157); conditions: S. cerevisiae mec2-1 strain, stronger effect = higher value
Summary of the method: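 Test agents were screened against the mec2-1 yeast strain, with defined DNA repair or cell cycle alteration. Growth was scored as inhibition against vehicle-only controls.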

[7] = NCI Yeast Anticancer Drug Screen. Data for the rad14 strain (AID 159);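 further: 0% = growth of vehicle-treated control cultures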; conditions: S. cerevisiae rad14 strain growth inhibition, stronger effect = higher value
Summary of the method: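 DNA repair-defective yeast, compound-exposed; % growth inhibition derived by comparison with vehicle-treated controls.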

[8] = NCI Yeast Anticancer Drug Screen. Data for the sgs1 mgt1 strain (AID 161);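 further: 0% = growth of cultures given vehicle only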; conditions: S. cerevisiae sgs1 mgt1 strain, stronger effect = higher value
Summary of the method: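 Test agents were incubated with a DNA-repair-mutant yeast strain. Growth was then read and compared against vehicle-treated controls.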

[9] = NCI Yeast Anticancer Drug Screen. Data for the CLN2oe strain (AID 163);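 further: 0% = growth of vehicle-only control cultures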; conditions: S. cerevisiae CLN2oe strain, stronger effect = higher value
Summary of the method: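 Here, growth inhibition in a cell-cycle-altered yeast strain after compound exposure was quantified against vehicle control growth.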

[10] = NCI Yeast Anticancer Drug Screen. Data for the cln2 rad14 strain (AID 165);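 further: 0% = growth equal to vehicle treated cultures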; conditions: S. cerevisiae cln2 rad14 strain, stronger effect = higher value
Summary of the method: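 Growth of compound-exposed yeast (cln2 rad14 genotype) measured and expressed as inhibition relative to vehicle.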

[11] = NCI Yeast Anticancer Drug Screen. Data for the bub3 strain (AID 167); conditions: S. cerevisiae bub3 mutant strain, stronger effect = higher value
Summary of the method: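 In this screen, a yeast mutant lacking normal mitotic checkpoint function is challenged with compound. Relative growth versus vehicle gives the inhibition value.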

[12] = NCI Yeast Anticancer Drug Screen. Data for the wt2 strain (AID 169);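 further: 0% = growth of vehicle-treated yeast cultures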; conditions: S. cerevisiae wt2 strain growth inhibition, stronger effect = higher value
Summary of the method: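 Genetically defined yeast strains from a DNA-repair/cell-cycle panel were used. Compound-exposed yeast growth was measured, and the inhibition was calculated relative to vehicle treatment.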

[13] = NCI Yeast Anticancer Drug Screen. Data for the mlh1 strain (AID 171);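 further: 0% = growth of vehicle-treated control cultures of the same strain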; conditions: S. cerevisiae mlh1 strain growth inhibition, stronger effect = higher value
Summary of the method: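 Here the genetically defined yeast mutant is grown with each compound, and the extent to which its growth falls below that of vehicle-exposed cells is reported.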

[14] = NCI Yeast Anticancer Drug Screen. Data for the sgs1 strain (AID 173);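 further: 0% = growth of vehicle-only control cultures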; conditions: S. cerevisiae sgs1 mutant, stronger effect = higher value
Summary of the method: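 Relative growth inhibition, referenced to vehicle, was determined in a yeast strain with a defined alteration affecting DNA damage repair or cell cycle control after compound exposure.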

[15] = NCI Yeast Anticancer Drug Screen. Data for the mlh1 rad18 strain (AID 175); conditions: S. cerevisiae mlh1 rad18 strain growth inhibition, stronger effect = higher value
Summary of the method: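 In this whole-cell yeast screen, a strain with altered DNA damage repair is challenged with compound, and its growth is measured against matched vehicle-treated controls.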

[16] = NCI Yeast Anticancer Drug Screen. Data for the rad18 strain (AID 177); conditions: S. cerevisiae rad18 mutant growth inhibition, stronger effect = higher value
Summary of the method: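 Screen uses a yeast strain with a defined lesion in DNA damage repair; compound effect is read as loss of growth compared to untreated vehicle cultures.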

[17] = at 5.0 µM (retest, dose inferred, filed as 0.5)
[18] = at 50.0 µM (retest, dose inferred, filed as 5.0)

Cn1c(=O)c2c(nc(N)n2C2OC(CO)C(O)C2O)n(C)c1=O (stereo not drawn)
growth inhibition ([1]; at 1.2 µM): -2%
growth inhibition ([1]; at 3.7 µM): -1%
growth inhibition ([1]; at 11.0 µM): -4%
growth inhibition ([1]; at 33.0 µM): -4%
growth inhibition ([1]; at 100.0 µM): 0%
growth inhibition ([2]; at 1.2 µM): -1%
growth inhibition ([2]; at 3.7 µM): -1%
growth inhibition ([2]; at 11.0 µM): -2%
growth inhibition ([2]; at 33.0 µM): -2%
growth inhibition ([2]; at 100.0 µM): 1%
growth inhibition ([3]; at 1.2 µM): -1%
growth inhibition ([3]; at 3.7 µM): 1%
growth inhibition ([3]; at 11.0 µM): 1%
growth inhibition ([3]; at 33.0 µM): -1%
growth inhibition ([3]; at 100.0 µM): 2%
growth inhibition ([4]; at 1.2 µM): -1%
growth inhibition ([4]; at 3.7 µM): -2%
growth inhibition ([4]; at 11.0 µM): 7%
growth inhibition ([4]; at 33.0 µM): -7%
growth inhibition ([4]; at 100.0 µM): 0%
growth inhibition ([5]; at 1.2 µM): -2%
growth inhibition ([5]; at 3.7 µM): 0%
growth inhibition [5, 17]: 17%
growth inhibition ([5]; at 11.0 µM): -11%
growth inhibition ([5]; at 33.0 µM): -1%
growth inhibition [5, 18]: 22%
growth inhibition ([5]; at 50.0 µM): 87.4% (active)
growth inhibition ([5]; at 100.0 µM): 1%
growth inhibition ([6]; at 1.2 µM): 0%
growth inhibition ([6]; at 3.7 µM): 1%
growth inhibition [6, 17]: -2%
growth inhibition ([6]; at 11.0 µM): 1%
growth inhibition ([6]; at 33.0 µM): -3%
growth inhibition [6, 18]: -19%
growth inhibition ([6]; at 50.0 µM): 92% (active)
growth inhibition ([6]; at 100.0 µM): -2%
growth inhibition ([7]; at 1.2 µM): -4%
growth inhibition ([7]; at 3.7 µM): -4%
growth inhibition ([7]; at 11.0 µM): -6%
growth inhibition ([7]; at 33.0 µM): -7%
growth inhibition ([7]; at 100.0 µM): 0%
growth inhibition [8, 17]: -17%
growth inhibition [8, 18]: 20%
growth inhibition ([8]; at 50.0 µM): 85.3% (active)
growth inhibition ([9]; at 1.2 µM): 1%
growth inhibition ([9]; at 3.7 µM): -3%
growth inhibition ([9]; at 11.0 µM): 3%
growth inhibition ([9]; at 33.0 µM): 3%
growth inhibition ([9]; at 100.0 µM): 10%
growth inhibition [10, 17]: -9%
growth inhibition [10, 18]: 50%
growth inhibition ([10]; at 50.0 µM): 88.6% (active)
growth inhibition ([11]; at 1.2 µM): 0%
growth inhibition ([11]; at 3.7 µM): 3%
growth inhibition [11, 17]: -19%
growth inhibition ([11]; at 11.0 µM): 12%
growth inhibition ([11]; at 33.0 µM): 15%
growth inhibition [11, 18]: 18%
growth inhibition ([11]; at 50.0 µM): 89% (active)
growth inhibition ([11]; at 100.0 µM): 15%
growth inhibition ([12]; at 1.2 µM): -4%
growth inhibition ([12]; at 3.7 µM): -4%
growth inhibition ([12]; at 11.0 µM): -4%
growth inhibition ([12]; at 33.0 µM): -2%
growth inhibition ([12]; at 100.0 µM): 0%
growth inhibition ([13]; at 1.2 µM): -1%
growth inhibition ([13]; at 3.7 µM): -7%
growth inhibition ([13]; at 11.0 µM): -1%
growth inhibition ([13]; at 33.0 µM): 3%
growth inhibition ([13]; at 100.0 µM): -1%
growth inhibition ([14]; at 1.2 µM): -1%
growth inhibition ([14]; at 3.7 µM): -1%
growth inhibition ([14]; at 11.0 µM): -1%
growth inhibition ([14]; at 33.0 µM): -2%
growth inhibition ([14]; at 100.0 µM): 1%
growth inhibition [15, 17]: 2%
growth inhibition [15, 18]: 37%
growth inhibition ([15]; at 50.0 µM): 83.8% (active)
growth inhibition ([16]; at 1.2 µM): -1%
growth inhibition ([16]; at 3.7 µM): 2%
growth inhibition ([16]; at 11.0 µM): -1%
growth inhibition ([16]; at 33.0 µM): -2%
growth inhibition ([16]; at 100.0 µM): -2%

N#CC(=Nc1ccccc1F)Nc1ccccc1F
growth inhibition ([1]; at 1.2 µM): -3%
growth inhibition ([1]; at 3.7 µM): -3%
growth inhibition ([1]; at 11.0 µM): -2%
growth inhibition ([1]; at 33.0 µM): 8%
growth inhibition ([1]; at 100.0 µM): 9%
growth inhibition ([2]; at 1.2 µM): -5%
growth inhibition ([2]; at 3.7 µM): -3%
growth inhibition ([2]; at 11.0 µM): -11%
growth inhibition ([2]; at 33.0 µM): -10%
growth inhibition ([2]; at 100.0 µM): -7%
growth inhibition ([3]; at 1.2 µM): 6%
growth inhibition ([3]; at 3.7 µM): 11%
growth inhibition ([3]; at 11.0 µM): 21%
growth inhibition ([3]; at 33.0 µM): 29%
growth inhibition ([3]; at 100.0 µM): 20%
growth inhibition ([4]; at 1.2 µM): -5%
growth inhibition ([4]; at 3.7 µM): -4%
growth inhibition ([4]; at 11.0 µM): -4%
growth inhibition ([4]; at 33.0 µM): 2%
growth inhibition ([4]; at 100.0 µM): -2%
growth inhibition ([5]; at 1.2 µM): 0%
growth inhibition ([5]; at 3.7 µM): 2%
growth inhibition [5, 17]: -6%
growth inhibition ([5]; at 11.0 µM): -1%
growth inhibition ([5]; at 33.0 µM): 5%
growth inhibition [5, 18]: -1%
growth inhibition ([5]; at 50.0 µM): -2.35%
growth inhibition ([5]; at 100.0 µM): 5%
growth inhibition ([6]; at 1.2 µM): -4%
growth inhibition ([6]; at 3.7 µM): -1%
growth inhibition [6, 17]: -4%
growth inhibition ([6]; at 11.0 µM): -4%
growth inhibition ([6]; at 33.0 µM): 8%
growth inhibition [6, 18]: 8%
growth inhibition ([6]; at 50.0 µM): -2.55%
growth inhibition ([6]; at 100.0 µM): 10%
growth inhibition ([7]; at 1.2 µM): -5%
growth inhibition ([7]; at 3.7 µM): -4%
growth inhibition ([7]; at 11.0 µM): -4%
growth inhibition ([7]; at 33.0 µM): 10%
growth inhibition ([7]; at 100.0 µM): 12%
growth inhibition [8, 17]: -3%
growth inhibition [8, 18]: 15%
growth inhibition ([8]; at 50.0 µM): 12.1%
growth inhibition ([9]; at 1.2 µM): 1%
growth inhibition ([9]; at 3.7 µM): 0%
growth inhibition ([9]; at 11.0 µM): 5%
growth inhibition ([9]; at 33.0 µM): 11%
growth inhibition ([9]; at 100.0 µM): 26%
growth inhibition [10, 17]: -1%
growth inhibition [10, 18]: -3%
growth inhibition ([10]; at 50.0 µM): -0.6%
growth inhibition ([11]; at 1.2 µM): -3%
growth inhibition ([11]; at 3.7 µM): -3%
growth inhibition [11, 17]: -2%
growth inhibition ([11]; at 11.0 µM): -1%
growth inhibition ([11]; at 33.0 µM): 5%
growth inhibition [11, 18]: 3%
growth inhibition ([11]; at 50.0 µM): 8.55%
growth inhibition ([11]; at 100.0 µM): -2%
growth inhibition ([12]; at 1.2 µM): -2%
growth inhibition ([12]; at 3.7 µM): -3%
growth inhibition ([12]; at 11.0 µM): -5%
growth inhibition ([12]; at 33.0 µM): 2%
growth inhibition ([12]; at 100.0 µM): 3%
growth inhibition ([13]; at 1.2 µM): -1%
growth inhibition ([13]; at 3.7 µM): -5%
growth inhibition ([13]; at 11.0 µM): -6%
growth inhibition ([13]; at 33.0 µM): -2%
growth inhibition ([13]; at 100.0 µM): 5%
growth inhibition ([14]; at 1.2 µM): -3%
growth inhibition ([14]; at 3.7 µM): -7%
growth inhibition ([14]; at 11.0 µM): -6%
growth inhibition ([14]; at 33.0 µM): 12%
growth inhibition ([14]; at 100.0 µM): 24%
growth inhibition ([16]; at 1.2 µM): -6%
growth inhibition ([16]; at 3.7 µM): -7%
growth inhibition ([16]; at 11.0 µM): -10%
growth inhibition ([16]; at 33.0 µM): -2%
growth inhibition ([16]; at 100.0 µM): 9%
